PubChem BioAssay (Tox21)
Inconclusive results are not listed. A call without a number means that no potency is given here. Calls of active or inactive are those of the source. Calls come from the whole dose curve.

biological target: 5-hydroxytryptamine receptor 2A (Homo sapiens) (UniProt P28223); assay: 5-hydroxytryptamine receptor 2A (HTR2A) small molecule agonists, cell-based qHTS assay (AID 1963587); settings: HTR2A-CHO cells, calcium flux fluorescence, agonist mode; series mostly up to 76.8 µM; note: nearly all actives have a fitted effect of over 30% in size
Sequence (P28223 whole entry, looked up): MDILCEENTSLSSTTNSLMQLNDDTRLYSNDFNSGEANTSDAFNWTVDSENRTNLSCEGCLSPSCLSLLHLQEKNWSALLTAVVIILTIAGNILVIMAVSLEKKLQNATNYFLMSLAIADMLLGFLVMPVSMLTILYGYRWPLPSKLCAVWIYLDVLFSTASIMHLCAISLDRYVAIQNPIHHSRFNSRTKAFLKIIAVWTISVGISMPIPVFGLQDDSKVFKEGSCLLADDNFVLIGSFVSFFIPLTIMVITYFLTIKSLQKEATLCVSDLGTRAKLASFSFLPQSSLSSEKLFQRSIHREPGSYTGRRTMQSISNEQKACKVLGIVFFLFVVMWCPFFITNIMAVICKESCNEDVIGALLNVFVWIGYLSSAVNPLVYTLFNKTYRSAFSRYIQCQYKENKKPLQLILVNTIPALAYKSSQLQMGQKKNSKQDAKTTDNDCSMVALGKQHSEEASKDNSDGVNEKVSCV
In short: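 HTR2A-CHO cells, plated 18 h at 37 C/5% CO2, dye-loaded 1 h at 37 C; compounds in DMSO added by pin tool (agonist mode). Intracellular calcium flux read as kinetic fluorescence on FDSS over 2 min at 1 s intervals.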

Row | Compound | Potency | activation
1 | CCOC(=O)C1=NN(c2ccccc2)C(=O)C1 | inactive | –
2 | C=C(C)CS(=O)(=O)O | inactive | –
3 | O=C(Cl)c1c(Cl)cccc1Cl | inactive | –
4 | Cc1ccc2c(c1)CCCN2 | inactive | –
5 | Cc1nc2ccc(CN(C)c3ccc(C(=O)N[C@@H](CCC(=O)O)C(=O)O)s3)cc2c(=O)[nH]1 | inactive | –
6 | O=C=NCC1CCCC(CN=C=O)C1 (centres undefined) | inactive | –
7 | OC/C=C/c1ccccc1 | inactive | –
8 | CC(C)=CC=O | inactive | –
9 | CCCCCCCCCCCCOC(C)=O | inactive | –
10 | CC1=C(C(=O)O)N2C(=O)[C@@H](NC(=O)[C@H](N)C3=CCC=CC3)[C@H]2SC1 | inactive | –
11 | Oc1cc2ccccc2c2ccccc12 | inactive | –
12 | CC(C)(C)c1ccc(N)cc1 | inactive | –
13 | O=C1CCC(=O)N1Cl | inactive | –
14 | COc1ccc(CCO)cc1 | inactive | –
15 | CC(=O)OCC1=C(C(=O)O)N2C(=O)[C@@H](NC(=O)CSc3ccncc3)[C@H]2SC1 | inactive | –
16 | COC(=O)C(C)=O | inactive | –
17 | CC(O)CC(C)O (centres undefined) | inactive | –

Row | Compound | Potency | activation
18 | CN1C(C)(C)CC(O)CC1(C)C | inactive | –
19 | CC(C)CCC(=O)CCC(C)C | inactive | –
20 | CCCCCCCCCCCCCCC | inactive | –
21 | Nc1ccc2cc(S(=O)(=O)O)cc(O)c2c1N=Nc1ccccc1C(F)(F)F | inactive | –
22 | CO/N=C1\CN(c2nc3c(cc2F)c(=O)c(C(=O)O)cn3C2CC2)CC1CN (centres undefined) | inactive | –
23 | C=C(C)C(=O)OCCOP(=O)(O)OCCOC(=O)C(=C)C | inactive | –
24 | C=C(C)C(=O)OCCOCCOC(=O)C(=C)C | inactive | –
25 | CCCC(=O)O[C@]1(C(=O)COC(=O)CC)CC[C@H]2[C@@H]3CCC4=CC(=O)CC[C@]4(C)[C@H]3[C@@H](O)C[C@@]21C | – | 1.9% [at 15.9 µM] (inactive)
26 | O=Cc1ccccc1Cl | inactive | –
27 | CC(C)=CCCC(C)CC(=O)O (centres undefined) | inactive | –
28 | CC(C)(COC(=O)c1ccccc1)COC(=O)c1ccccc1 | inactive | –
29 | CN(C)CCOC(=O)C(c1ccccc1)C1(O)CCCC1 (centres undefined) | inactive | –
30 | CCCC(=O)O[C@]1(C(=O)CO)CC[C@H]2[C@@H]3CCC4=CC(=O)CC[C@]4(C)[C@H]3[C@@H](O)C[C@@]21C | inactive | –
31 | CCCCCCCCCCCCCCCC(=O)OCC | inactive | –
32 | O=C(O)Cc1ccc(OCCNC[C@H](O)c2ccccc2)cc1 | inactive | –
33 | O=C(O)c1c(Cl)ccc(Cl)c1Cl | inactive | –
34 | CC(=O)c1ccc([N+](=O)[O-])cc1 | inactive | –

biological target: Muscarinic acetylcholine receptor M1 (Homo sapiens) (UniProt P11229); assay: Cholinergic receptor muscarinic 1 (CHRM1) small molecule antagonists, cell-based qHTS assay (AID 1963588); settings: CHRM1-CHO antagonist mode, calcium flux fluorescence; series mostly up to 61.5 µM; note: nearly all actives have a fitted effect of over 40% in size
Sequence (P11229 whole entry, looked up): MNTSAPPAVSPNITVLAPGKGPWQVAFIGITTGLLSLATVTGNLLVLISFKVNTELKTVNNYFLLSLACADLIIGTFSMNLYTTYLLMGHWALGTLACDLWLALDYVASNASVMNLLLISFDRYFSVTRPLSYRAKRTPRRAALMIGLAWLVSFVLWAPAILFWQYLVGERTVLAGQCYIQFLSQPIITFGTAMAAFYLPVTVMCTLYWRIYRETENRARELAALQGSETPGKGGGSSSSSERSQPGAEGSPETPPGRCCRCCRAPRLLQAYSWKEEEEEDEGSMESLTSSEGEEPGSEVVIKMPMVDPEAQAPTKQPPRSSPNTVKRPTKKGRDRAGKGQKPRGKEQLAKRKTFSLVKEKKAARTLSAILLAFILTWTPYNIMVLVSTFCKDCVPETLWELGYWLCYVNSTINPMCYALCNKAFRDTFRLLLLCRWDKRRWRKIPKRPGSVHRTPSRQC
In short: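 Compounds were tested at 15 concentrations in three independent runs. Dye-loaded CHRM1-CHO cells were exposed 5 min at room temperature before stimulation by acetylcholine added at 50nM. Intracellular calcium was read kinetically on FDSS for 3 min.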

Row | Compound | activity, negative = inhibition | Potency
35 | CCCCCCCCCCCCCOC(=O)CCSCCC(=O)OCCCCCCCCCCCCC | 18% [at 12.6 µM] (inactive) | –
36 | CC(C)=CC=O | – | inactive
37 | CC(=O)c1ccc(C)cc1 | – | inactive
38 | CC1=C(C(=O)O)N2C(=O)[C@@H](NC(=O)[C@H](N)C3=CCC=CC3)[C@H]2SC1 | – | inactive
39 | SC1CCCC1 | – | inactive
40 | CC(O)CC(C)O (centres undefined) | – | inactive
41 | CC(C)CCC(=O)CCC(C)C | – | inactive
42 | CO/N=C1\CN(c2nc3c(cc2F)c(=O)c(C(=O)O)cn3C2CC2)CC1CN (centres undefined) | – | inactive
43 | CCCC(=O)O[C@]1(C(=O)COC(=O)CC)CC[C@H]2[C@@H]3CCC4=CC(=O)CC[C@]4(C)[C@H]3[C@@H](O)C[C@@]21C | 0.329% [at 12.6 µM] (inactive) | –
44 | O=Cc1ccccc1Cl | – | inactive
45 | CC(C)=CCCC(C)CC(=O)O (centres undefined) | – | inactive
46 | CCCCCCCCCCCCCCCC(=O)OCC | – | inactive
47 | CC(O)CN (centres undefined) | – | inactive
48 | CCCCCCOC(=O)CCCCCCCC(=O)OCCCCCC | – | inactive
49 | Cc1ccccc1N=C(N)N=C(N)N | – | inactive

biological target: Muscarinic acetylcholine receptor M1 (Homo sapiens) (UniProt P11229); assay: Cholinergic receptor muscarinic 1 (CHRM1) small molecule agonists, cell-based qHTS assay (AID 1963589); settings: CHRM1-CHO cells, agonist mode, calcium flux fluorescence; series mostly up to 76.8 µM; note: nearly all actives have a fitted effect of over 35% in size
In short: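 Cells were plated and incubated 18 h at 37 C/5% CO2, loaded with calcium dye for 1 h at 37 C, then treated with compounds in DMSO. Fluorescence was recorded kinetically at 1 sec intervals.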

Row | Compound | Potency | activation
50 | CCOC(=O)C1=NN(c2ccccc2)C(=O)C1 | inactive | –
51 | C=C(C)CS(=O)(=O)O | inactive | –
52 | O=C(Cl)c1c(Cl)cccc1Cl | inactive | –
53 | Cc1ccc2c(c1)CCCN2 | inactive | –
54 | Cc1nc2ccc(CN(C)c3ccc(C(=O)N[C@@H](CCC(=O)O)C(=O)O)s3)cc2c(=O)[nH]1 | inactive | –
55 | CCCCCCCCCCCCCOC(=O)CCSCCC(=O)OCCCCCCCCCCCCC | – | -0.105% [at 15.8 µM] (inactive)
56 | O=C=NCC1CCCC(CN=C=O)C1 (centres undefined) | inactive | –
57 | OC/C=C/c1ccccc1 | inactive | –
58 | CC(=O)c1ccc(C)cc1 | inactive | –
59 | CCCCCCCCCCCCOC(C)=O | inactive | –
60 | Oc1cc2ccccc2c2ccccc12 | inactive | –
61 | CC(C)(C)c1ccc(N)cc1 | inactive | –
62 | O=C1CCC(=O)N1Cl | inactive | –
63 | COc1ccc(CCO)cc1 | inactive | –
64 | CC(=O)OCC1=C(C(=O)O)N2C(=O)[C@@H](NC(=O)CSc3ccncc3)[C@H]2SC1 | inactive | –
65 | COC(=O)C(C)=O | inactive | –
66 | SC1CCCC1 | inactive | –
67 | CN1C(C)(C)CC(O)CC1(C)C | inactive | –
68 | CCCCCCCCCCCCCCC | inactive | –
69 | Nc1ccc2cc(S(=O)(=O)O)cc(O)c2c1N=Nc1ccccc1C(F)(F)F | inactive | –
70 | C=C(C)C(=O)OCCOP(=O)(O)OCCOC(=O)C(=C)C | inactive | –
71 | C=C(C)C(=O)OCCOCCOC(=O)C(=C)C | inactive | –
72 | CC(C)(COC(=O)c1ccccc1)COC(=O)c1ccccc1 | inactive | –
73 | CN(C)CCOC(=O)C(c1ccccc1)C1(O)CCCC1 (centres undefined) | inactive | –
74 | CCCC(=O)O[C@]1(C(=O)CO)CC[C@H]2[C@@H]3CCC4=CC(=O)CC[C@]4(C)[C@H]3[C@@H](O)C[C@@]21C | inactive | –
75 | CC(O)CN (centres undefined) | inactive | –
76 | O=C(O)Cc1ccc(OCCNC[C@H](O)c2ccccc2)cc1 | inactive | –
77 | O=C(O)c1c(Cl)ccc(Cl)c1Cl | inactive | –
78 | CCCCCCOC(=O)CCCCCCCC(=O)OCCCCCC | inactive | –
79 | Cc1ccccc1N=C(N)N=C(N)N | inactive | –
